Results taken from PubChem BioAssay (EPA / NIEHS).
Inconclusive results are not listed. The source made the active and inactive calls. How the source made its calls: active means hit-call score of the fitted dose curve at least 0.9, where 1 is the maximum; inconclusive means response in the unintended direction; inactive means score below 0.9.

What follows are compounds tested on Sodium/Iodide Symporter (NIS), SLC5A5 (gene 6528) (assay: CPHEA_Stoker_NIS_Inhibition_RAIU: CPHEA's Radioactive Iodide Uptake (RAIU) Assay for Sodium/Iodide Symporter (NIS) Inhibition, Stoker and Laws Labs (AID 2283841)).
Method: CPHEA_Stoker_NIS is a cell-based, single-readout assay that uses hNIS-HEK293T-EPA, a novel human kidney cell line expressing human NIS, with measurements taken at 2 hours after chemical dosing in a 96-well plate. This radioactive iodide uptake (RAIU) assay is used to identify inhibitors of NIS-mediated iodide uptake. A parallel cytoxicity assay (Cell Titer Glo, Promega) was also run in the same cell line.CPHEA_Stoker_NIS_Inhibition_RAIU is one of 2 assay components measured from the CPHEA_Stoker_NIS assay. It is designed to make measurements of radioactive substrate uptake to understand transporter function, as detected with 125-i signals by MicroBeta radioactivity plate reader technology.Data from the assay component CPHEA_Stoker_NIS_Inhibition_RAIU was analyzed at the endpoint, CPHEA_Stoker_NIS_Inhibition_RAIU, in the positive analysis fitting direction relative to DMSO as the negative control and baseline of activity. Measures of radioactive substrate uptake for loss-of-signal activity can be used to understand the effects on transporter function at the pathway level as they relate to the sodium-iodide symporter, gene SLC5A5. To generalize the intended target to other relatable targets, this assay endpoint is annotated to the transporter intended target family, where the subfamily is sodium-iodide symporter (NIS).
hNIS-HEK293T-EPA cells were seeded with a MultiFlo FX dispenser (BioTek, Winooski, VT) into ScintiPlate-96 microplates (Perkin Elmer, Waltham, MA) at a density of 4.0x10^4 cells per well in 200uL growth media and incubated for 40 hours before experimentation. On day of the assay, carrier-free 125I (Perkin-Elmer, Waltham, MA; specific activity: 17.4Ci/mg) was diluted with Hanks' balanced salt solution (Sigma, St. Louis, MO) supplemented with 10mM HEPES (uptake buffer; pH 7.4) at 5uCi/mL (288pg 125I/mL uptake buffer; 2.30nM). The assay was initiated by washing cells twice with 200uL uptake buffer using a 96-well Tecan HydroSpeed plate washer (Tecan, Mannedorf, Switzerland). Uptake buffer (59.7uL) was then added back to each well. Chemical samples (350nL at 200X) were administered using the HDR tool as previously described to achieve a 1X chemical/0.5% final DMSO concentration with subsequent addition of 10uL of 125I dilution (final [125I]: 329pM; 2.88pg/well) for a final reaction volume of 70uL/well. Cells were incubated at room temperature for 2 hours and then washed twice with 200uL ice cold uptake buffer. All uptake buffer was aspirated from wells, plates were sealed, and read on a MicroBeta2 plate reader (Perkin Elmer, Waltham, MA) using a detection protocol to measure CPM corresponding to intracellular 125I concentration. Each chemical concentration (0.001, 0.01, 0.1, 1.0, 10, and 100uM) was assayed in triplicate with three independent biological replicate plates (3 sequential cell passages). Additionally, a concentration response of NaClO4 (0.001, 0.01, 0.1, 1.0, 10, and 100uM) served as a positive control inhibition curve on each RAIU assay plate. DMSO control wells were assayed on each plate as a measure of maximum iodide uptake for normalization and determination of intra- and inter-assay variation. (Toxicol In Vitro, 2017, 40:66-78).

SMILES	outcome	AC50
CCN(CC)C(=S)SSC(=S)N(CC)CC	inactive	
CCc1ccc(O)c(C(C)(C)C)c1	inactive	
Cn1cc[nH]c1=S	inactive	
COc1cc(C(C)C)c2c(c1)S(=O)(=O)N(COc1cc(=O)n3cccc(OCCN4CCCCC4)c3n1)C2=O	inactive	
OCC(CO)(CO)CO	inactive	
CC(C)C(=O)Nc1ccc([N+](=O)[O-])c(C(F)(F)F)c1	inactive	
c1ccc(C(O[C@@H]2CCCN(CCc3ccc4c(c3)OCO4)C2)c2ccccc2)cc1	inactive	
C=CCc1cc(S(=O)(=O)c2ccc(O)c(CC=C)c2)ccc1O		38.9 µM (active)
O=S(=O)(O)CCC(F)(F)C(F)(F)C(F)(F)C(F)(F)C(F)(F)C(F)(F)F	inactive	
CCCCC(CC)C(=O)OCCOCCOCCOC(=O)C(CC)CCCC (centres undefined)	inactive	
Cc1nccn1-c1ccc(Sc2cccc(C3(C(N)=O)CCOCC3)c2)cc1	inactive	
NC(=O)N1c2ccccc2C=Cc2ccccc21	inactive	
CCCCOC(=O)c1ccccc1	inactive	
CC(C)c1nnc2ccc(-c3ocnc3-c3cc(F)ccc3F)cn12	inactive	
